Experimental findings from PubChem BioAssay (NCI) are described below.

Compounds without any hit were thinned out: in the full panel of roughly 83,000, 20% have a hit.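 For each line, cells grew in 96-well plates with the test compound present at a single concentration for 48 hours.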 Unmarked numbers belong to inactive results. Active and inactive are the calls of the source. Rule for the calls: active = growth percent below 10; inactive = the rest.

Some test systems named below: EKVX NSCLC; SN12C renal; UO-31 renal; TK-10 renal; ACHN renal; CAKI-1 renal; A498 renal; CCRF-CEM leukemia; MOLT-4 leukemia; SR leukemia.
What all share (assay): NCI-60 one-dose screen, 48 h (100 = growth as untreated, 0 = no growth, -100 = all killed)
Common to all, as to conditions: 10 µM unless noted

As to `Cc1ccc2sc3c(NCCCNCCO)nc4ccccc4c3c(=O)c2c1`, the growth is 57.3% in the test on EKVX NSCLC; 72.8% in the test on SN12C renal; 48.6% with UO-31 renal; 66.9% in the test on TK-10 renal; 6.81% (active) in the test on ACHN renal; 56.7% with CAKI-1 renal. The growth in the test with A498 renal was 65.8%; in the test on CCRF-CEM leukemia it was 10.8%; in the test on MOLT-4 leukemia, -39.3% (active); with SR leukemia, 2.94% (active).
Take `O=c1cc(-c2ccccc2)oc2cc(OCc3cn(Cc4ccc(F)cc4)nn3)cc(OCc3cn(Cc4ccc(F)cc4)nn3)c12`: the growth was 57.2% in the test on EKVX NSCLC; 38.7% in the test on SN12C renal; 3.64% (active) in the test on UO-31 renal; 37.1% in the test on TK-10 renal; 7.3% (active) in the test on ACHN renal; 54.6% in the test on CAKI-1 renal. Further, the growth in the test on A498 renal is 30.8%; in the test with CCRF-CEM leukemia, 77.5%; with MOLT-4 leukemia, 83.2%; in the test with SR leukemia, 32.7%.
With `COc1cc2c(cc1OC)C(=O)C(CC1CCN(C(=O)Nc3ccc(C)cc3)CC1)C2` (stereo not given), the growth was 90.9% in the test with EKVX NSCLC; 92.5% with SN12C renal; 60.4% in the test on UO-31 renal; 116% with TK-10 renal; 93.6% in the test on ACHN renal; 83.7% in the test on CAKI-1 renal. Moreover, the growth with A498 renal is 69.4%; with CCRF-CEM leukemia it was 97.8%; in the test with MOLT-4 leukemia it was 102%; with SR leukemia it was 112%.
On to `O=C1Nc2ccccc2/C1=C/c1ccc[nH]1`, for which the growth is 32.8% in the test on EKVX NSCLC; 92.7% with SN12C renal; 61.9% with UO-31 renal; 63.5% with TK-10 renal; 84% in the test with ACHN renal; 77.4% in the test on CAKI-1 renal. Moreover, the growth in the test with A498 renal was 88.5%; in the test with CCRF-CEM leukemia, 109%; with MOLT-4 leukemia, 101%; in the test on SR leukemia it was 71.7%.
Consider `Cc1ccc(Cc2cnc(NC(=O)CN3C(=O)/C(=C\c4ccccc4)SC3=S)s2)cc1`, for which the growth is 98.1% with EKVX NSCLC; 96.6% in the test on SN12C renal; 89.4% with UO-31 renal; 106% with TK-10 renal; 101% in the test with ACHN renal; 95.5% in the test with CAKI-1 renal. Further, the growth in the test on A498 renal is 109%; in the test with CCRF-CEM leukemia it was 107%; with MOLT-4 leukemia, 104%; with SR leukemia, 114%.
With `NCCNc1nc2ccccc2c2c(=O)c3cc(F)cc(Cl)c3sc12`, the growth in the test with EKVX NSCLC was -68.5% (active); in the test on SN12C renal, -83.7% (active); with UO-31 renal, -93.7% (active); with TK-10 renal it was -30.6% (active); in the test on ACHN renal it was -94.7% (active); with CAKI-1 renal it was -96.3% (active). The growth in the test on A498 renal was 46.9%; with CCRF-CEM leukemia, -28.1% (active); with MOLT-4 leukemia, 29.1%; in the test on SR leukemia, -27.7% (active).
Regarding `O=C(CSc1nc2ccccc2c(=O)n1-c1ccccc1)Nc1ccc(C(=O)/C=C/c2ccc(Cl)cc2)cc1`, the growth was 103% with EKVX NSCLC; 101% with SN12C renal; 82.5% in the test on UO-31 renal; 110% in the test with TK-10 renal; 102% with ACHN renal; 97.8% in the test on CAKI-1 renal. Besides, the growth in the test with A498 renal is 95.2%; with CCRF-CEM leukemia it was 99.7%; in the test on MOLT-4 leukemia, 99.5%; with SR leukemia it was 85.3%.
As for `Cc1ccc(N=NC2C(=O)N(c3ccc(Cl)cc3)N(c3ccc(Cl)cc3)C2=O)cc1`, the growth is 94.1% in the test with EKVX NSCLC; 96.4% with SN12C renal; 73.1% in the test on UO-31 renal; 132% in the test with TK-10 renal; 95% in the test on ACHN renal; 92.4% in the test on CAKI-1 renal. The growth is 88.6% in the test on A498 renal, 96.3% in the test with CCRF-CEM leukemia, 100% in the test on MOLT-4 leukemia and 120% in the test with SR leukemia.
For the compound `CCOC(=O)c1c2c(n3cccc(Cl)c13)C(=O)c1ncccc1C2=O`, the growth in the test on EKVX NSCLC is 75.7%; in the test with SN12C renal, 16.6%; with UO-31 renal, 43.9%; in the test with TK-10 renal, 75.6%; in the test on ACHN renal, 26.4%; with CAKI-1 renal, 25.8%. Besides, the growth is 79.3% in the test with A498 renal, 84.2% with CCRF-CEM leukemia, 95.8% in the test on MOLT-4 leukemia and 58.3% in the test with SR leukemia.
For `O=C(Nc1ccc(N2CCNCC2)cc1)c1[nH]ncc1Nc1cc(Oc2ccccc2)ncn1`, the growth is 32.5% in the test on EKVX NSCLC; 2.47% (active) in the test on SN12C renal; -13.1% (active) with UO-31 renal; 49.5% in the test with TK-10 renal; -99.1% (active) in the test on ACHN renal; 18.4% in the test on CAKI-1 renal. Moreover, the growth was 40.6% in the test with A498 renal, -27.5% (active) with CCRF-CEM leukemia, -16% (active) in the test on MOLT-4 leukemia and 1.43% (active) in the test on SR leukemia.
As to `COc1ccc2oc(=O)cc(Cn3cc(Cn4cnc5c4c(=O)n(C)c(=O)n5C)nn3)c2c1`, the growth is 103% in the test with EKVX NSCLC; 95.9% with SN12C renal; 83.3% with UO-31 renal; 100% with TK-10 renal; 98.7% with ACHN renal; 95.3% in the test on CAKI-1 renal. In addition, the growth is 103% in the test on A498 renal, 106% in the test on CCRF-CEM leukemia, 103% in the test on MOLT-4 leukemia and 106% in the test on SR leukemia.
Regarding `COC(=O)/C(CCC=C(C)C)=C1\[C@@H](OC(C)=O)C[C@@]2(C)[C@H]1C[C@@H](O)[C@H]1[C@@]3(C)CC[C@H](NCCCNCCCCNCCCN)[C@@H](C)[C@@H]3CC[C@@]12C`, the growth in the test on EKVX NSCLC was 66.2%; in the test with SN12C renal it was 38.2%; in the test with UO-31 renal, 51.7%; in the test with TK-10 renal it was 69.4%; in the test with ACHN renal, 42.4%; in the test on CAKI-1 renal, 61.9%. Besides, the growth with A498 renal was 69.1%; in the test on CCRF-CEM leukemia, 70.6%; in the test on MOLT-4 leukemia, 65.4%; in the test on SR leukemia, 42.3%.
For `COc1cccc2c(=O)c3c(sc12)c(NCCCNCCO)nc1ccccc13`, the growth in the test with EKVX NSCLC was 53.9%; with SN12C renal it was 56.5%; with UO-31 renal, 27.4%; in the test with TK-10 renal, 58.6%; in the test with ACHN renal, 33.6%; with CAKI-1 renal, 48.1%. Also, the growth in the test on A498 renal was 14.5%; in the test with CCRF-CEM leukemia, 29.2%; in the test on MOLT-4 leukemia it was 1.38% (active); with SR leukemia, 0.0565% (active).
As to `COc1cccc(/C(C#N)=C/c2nc3c(N4CCOCC4)nc(Cl)nc3n2C)c1`, the growth in the test with EKVX NSCLC was -77.3% (active); in the test with SN12C renal it was 12.8%; in the test on UO-31 renal, -95.9% (active); in the test with TK-10 renal, -65.6% (active); in the test on ACHN renal, -98% (active); with CAKI-1 renal it was -92.1% (active). Further, the growth in the test with A498 renal was -2.48% (active); in the test on CCRF-CEM leukemia, 2.67% (active); in the test with MOLT-4 leukemia, -19.4% (active); in the test with SR leukemia it was 5.6% (active).
